Bioassay records from PubChem.
This is a sample that favours compounds with a hit; in the whole collection about 3.1% have one here.
PREPL inhibitor: PREPL enzyme inhibitors, primary screen, biochemical, fluorescence polarization; Prolyl endopeptidase-like (Homo sapiens), Q4J6C6; recombinant PREPL, fluorescence polarization activity-based probe; inhibition, % at 5.96 µM; actives 0.68% (n = 320,000); AID 2751, 2010; in the data active = inhibition above about 43%
Target sequence (Q4J6C6 whole entry, looked up): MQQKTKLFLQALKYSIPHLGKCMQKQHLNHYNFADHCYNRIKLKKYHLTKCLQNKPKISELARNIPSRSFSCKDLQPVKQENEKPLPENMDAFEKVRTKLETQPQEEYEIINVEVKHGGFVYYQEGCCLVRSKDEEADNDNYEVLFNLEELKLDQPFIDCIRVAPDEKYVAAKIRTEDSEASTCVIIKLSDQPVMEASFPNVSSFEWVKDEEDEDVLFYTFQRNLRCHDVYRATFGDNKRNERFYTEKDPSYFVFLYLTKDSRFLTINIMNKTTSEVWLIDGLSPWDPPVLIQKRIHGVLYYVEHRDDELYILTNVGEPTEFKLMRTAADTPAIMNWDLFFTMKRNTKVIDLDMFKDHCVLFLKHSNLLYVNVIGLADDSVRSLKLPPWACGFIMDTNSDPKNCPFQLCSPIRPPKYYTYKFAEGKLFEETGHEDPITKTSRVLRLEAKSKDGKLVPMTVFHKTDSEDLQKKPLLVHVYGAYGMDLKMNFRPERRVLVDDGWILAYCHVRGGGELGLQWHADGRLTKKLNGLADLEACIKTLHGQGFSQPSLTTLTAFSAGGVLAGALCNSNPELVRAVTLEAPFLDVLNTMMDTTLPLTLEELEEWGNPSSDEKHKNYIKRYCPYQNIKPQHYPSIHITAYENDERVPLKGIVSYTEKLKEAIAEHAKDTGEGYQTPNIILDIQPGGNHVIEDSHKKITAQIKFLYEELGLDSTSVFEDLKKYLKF
MEKK3 PB1 HTS: modulators of MEKK3-MEK5 PB1 binding, primary screen, biochemical, wildtype MEKK3, multiplex bead flow cytometry, Alexa488-MEK5. actives 1.4% (n = 290,000). Mitogen-activated protein kinase kinase kinase 3 (Homo sapiens), Q99759. bead-based flow cytometry, Alexa488-MEK5 binding to MEKK3; actives lie on both sides; 0 = blocked by unlabeled MEK5, 100 = vehicle. binding response (% of control), % at 10 µM;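 active = binding response more than 3 SD above or below the average of its plate-row segment, actives on both sides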;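 note: Alexa488 bead fluorescence after subtracting the streptavidin-only scavenger bead signal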
UBC13 polyUb: UBC13 polyubiquitin chain formation inhibitors, primary screen, biochemical, TR-FRET, uHTS. actives 0.47% (n = 330,000). inhibition, % at 20 µM; in the data active = inhibition above about 45%, passing the limit was not always enough
ATG4B inhibitor: ATG4B protease inhibitors, primary screen, biochemical, fluorescence, uHTS; inhibition, % at 8.33 µM; ATG4B cleavage of LC3-PLA2, NBD-HPC fluorescence, 1 h; actives 0.51% (n = 340,000); in the data active = inhibition above about 40%
MEKK2wt PB1 HTS: modulators of MEK5 binding to wildtype MEKK2, primary screen, biochemical, multiplex bead flow cytometry, Alexa488-MEK5 | Mitogen-activated protein kinase kinase kinase 2 (Homo sapiens), Q9Y2U5 | actives 1.1% (n = 290,000) | Alexa488-MEK5 binding to MEKK2 WT; actives lie on both sides | binding response (% of control), % at 10 µM; in the data active = binding response below about 67% or above about 130%
MEKK2 mut-MEK5: MEK5 binding signal on mutant MEKK2 PB1, primary screen, biochemical, multiplex bead flow cytometry, Alexa488-MEK5. Alexa488-MEK5 binding to MEKK2 mutant. percent response, % at 10 µM. actives 0.35% (n = 290,000); in the data active = percent response above about 24%, passing the limit was not always enough
MEKK2wt confirm: modulators of MEK5 binding to wildtype MEKK2, confirmation, biochemical, single concentration, multiplex bead flow cytometry; actives 2.4% (n = 5,900); Alexa488-MEK5 binding to MEKK2 WT; actives lie on both sides; binding response (% of control), % at 10 µM; shares compounds with MEKK3 PB1 HTS; in the data active = binding response below about 16% or above about 210%; inactive = in between
MEKK2mut-MEK5: mutant MEKK2 PB1-MEK5 binding signal retest – biochemical, single concentration, multiplex bead flow cytometry, confirmation. percent response, % at 10 µM. shares compounds with MEKK3 PB1 HTS. Alexa488-MEK5 binding to MEKK2 mutant. actives 2% (n = 5,900); in the data active = percent response mostly above about 71%, no sharp cut-off; inactive = mostly below about 38%;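 note: higher means compound restores mutant binding toward wildtype level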
MEKK3-MEK5 inh: MEKK3 wild-type PB1 binding to MEK5, inhibitors, confirmation, biochemical, bead multiplex flow cytometry, single concentration, wildtype. shares compounds with MEKK3 PB1 HTS. Alexa488-MEK5 binding to MEKK3; hits give low values. binding response (% of control), % at 10 µM. actives 1.8% (n = 5,900);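 active = binding response below 72% of control, or above a set upper limit, though filed actives all read lower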;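 note: lower values mean stronger disruption of MEK5 binding to MEKK3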
Casp3 UBC13 ctr: CASP3 inhibitor validation, counterassay for project on UBE2N polyubiquitination blockers, biochemical, one dose; Recombinant caspase-3, Caspase-Glo 3/7 luminescence, 60 min; shares compounds with UBC13 polyUb; AID 488856, 2010; actives 4% (n = 1,400); inhibition, % at 20 µM;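 active = mean inhibition across replicates above about 26%, limit read from the data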
UBC13 confirm: UBC13 polyubiquitination inhibitors, single-point retest, confirmation, biochemical, TR-FRET, single concentration; AID 488859, 2010; shares compounds with UBC13 polyUb; inhibition, % at 10 µM; actives 68% (n = 1,400); in the data active = inhibition above about 45%
Of the large screens only hits and unclear results are named; the others gave an inactive call (follow-up assays come after a bar, where shown); [ ] = dose if it differs, or a comment.

CC(C)=CCC/C(C)=C/Cc1c(O)ccc(C(=O)/C=C/c2ccc(O)cc2)c1O	none
COCCNc1ccc([N+](=O)[O-])cc1C(=O)Nc1cccc(C)n1	none
CC[C@@H](C)[C@H](CNC)NC[C@@H](Cc1cccc2ccccc12)NCCc1cccc(C(F)(F)F)c1	UBC13 polyUb 60, MEKK2wt PB1 HTS 318, MEKK2 mut-MEK5 74 | MEKK2wt confirm 247 | MEKK2mut-MEK5 101 | MEKK3-MEK5 inh inactive | Casp3 UBC13 ctr inactive | UBC13 confirm 100
Cc1cc(C)c(S(=O)(=O)NC2CC(C)(C)NC(C)(C)C2)cc1Br	none (no result: PREPL inhibitor)
CCC[C@@H](CN[C@@H](CNC)[C@H](C)CC)NCC1CCC(C(C)(C)C)CC1 (stereo not given in full)	UBC13 polyUb 63, MEKK2wt PB1 HTS 148 | MEKK2wt confirm inactive | MEKK2mut-MEK5 inactive | MEKK3-MEK5 inh inactive | Casp3 UBC13 ctr inactive | UBC13 confirm 61
O=C(NC1CCOC1=O)c1ccccc1 (stereo not given)	none (no result: PREPL inhibitor, MEKK3 PB1 HTS, UBC13 polyUb, MEKK2wt PB1 HTS, MEKK2 mut-MEK5)
O=C(COC(=O)c1ccccn1)NCc1cccs1	none (no result: MEKK3 PB1 HTS, MEKK2wt PB1 HTS, MEKK2 mut-MEK5)
COc1ccc(-c2cc(C#N)nc(N3CCNCC3)n2)cc1	UBC13 polyUb 98, MEKK2wt PB1 HTS 215, MEKK2 mut-MEK5 57 | MEKK2wt confirm 223 | MEKK2mut-MEK5 71 | MEKK3-MEK5 inh inactive | Casp3 UBC13 ctr inactive | UBC13 confirm 74
COc1ccc(C(CCN2CCCC2)c2c(OC)cc(OC)c3c(-c4ccccc4)cc(=O)oc23)cc1 (stereo not given)	UBC13 polyUb 67, MEKK2wt PB1 HTS 152 | MEKK2wt confirm inactive | MEKK2mut-MEK5 inactive | MEKK3-MEK5 inh inactive | Casp3 UBC13 ctr inactive | UBC13 confirm inactive
O=C(N[C@@H](Cc1ccc(Br)cc1)C(=O)O)OCC1c2ccccc2-c2ccccc21	none
COc1ccc(C(CCN2CCCC(C)C2)c2c(OC)cc(OC)c3c(-c4ccccc4)cc(=O)oc23)cc1 (stereo not given)	UBC13 polyUb 59, MEKK2wt PB1 HTS 207, MEKK2 mut-MEK5 41 | MEKK2wt confirm inactive | MEKK2mut-MEK5 inactive | MEKK3-MEK5 inh inactive | Casp3 UBC13 ctr inactive | UBC13 confirm 45
CCC1CCC/C1=N\NC(=O)c1ccoc1C (stereo not given)	none (no result: PREPL inhibitor)
COC1CCN(C(=O)c2ccc3oc(C(C)C)nc3c2)CC1	none
COc1cc(C(CCN2CCCC2)c2c(OC)cc(OC)c3c(-c4ccccc4)cc(=O)oc23)cc(OC)c1OC (stereo not given)	UBC13 polyUb 46, MEKK2wt PB1 HTS 140, MEKK2 mut-MEK5 26 | MEKK2wt confirm inactive | MEKK2mut-MEK5 inactive | MEKK3-MEK5 inh inactive | Casp3 UBC13 ctr inactive | UBC13 confirm inactive
O=C(O)c1cc(Cl)c(Cl)cc1C(=O)Nc1cccnc1	none (no result: ATG4B inhibitor)
Cc1ccccc1OCc1n(CC(=O)OC2CC(C)CCC2C(C)C)c2ccccc2[n+]1C (stereo not given)	UBC13 polyUb 55, MEKK2wt PB1 HTS 159 | MEKK2wt confirm inactive | MEKK2mut-MEK5 inactive | MEKK3-MEK5 inh inactive | Casp3 UBC13 ctr inactive | UBC13 confirm 98
COc1ccc(NC2CC(=O)N(c3cccc(C)c3)C2=O)cc1 (stereo not given)	none
Cc1cc(NC(=O)CSc2nnc(-c3ccc(Br)o3)n2Cc2ccccc2)no1	none
COc1ccc(OCc2nc3c4cc(OC)c(OC)cc4nc(=S)n3[nH]2)cc1	MEKK3 PB1 HTS 128, UBC13 polyUb 59 | MEKK2wt confirm inactive | MEKK2mut-MEK5 inactive | MEKK3-MEK5 inh inactive | Casp3 UBC13 ctr inactive | UBC13 confirm inactive
COc1ccccc1OCC(=O)N1CCN(c2ccccc2OC)CC1	none
C=CCn1c(-c2ccc(S(=O)(=O)N3CCOCC3)cc2)csc1=Nc1ccccc1	none
CCCCCCCCCCOC(=O)Cn1c(COc2cccc(C)c2)[n+](C)c2ccccc21	MEKK3 PB1 HTS 123, UBC13 polyUb 52, MEKK2wt PB1 HTS 402, MEKK2 mut-MEK5 112 | MEKK2wt confirm 254 | MEKK2mut-MEK5 90 | MEKK3-MEK5 inh inactive | Casp3 UBC13 ctr inactive | UBC13 confirm 68
CCC(=O)Nc1cc(-c2cc3ccccc3oc2=O)ccc1OC	none
CCCCCCCCCCOC(=O)Cn1c(COc2ccccc2)[n+](C)c2ccccc21	UBC13 polyUb 59, MEKK2wt PB1 HTS 226, MEKK2 mut-MEK5 61 | MEKK2wt confirm 230 | MEKK2mut-MEK5 84 | MEKK3-MEK5 inh inactive | Casp3 UBC13 ctr inactive | UBC13 confirm 70
CC1CCCCC12NC(=O)N(CC(=O)OCc1cccc(F)c1)C2=O (stereo not given)	none (no result: MEKK3 PB1 HTS, MEKK2wt PB1 HTS, MEKK2 mut-MEK5)
CC(C)(C)c1cc(=O)[nH]c(SCc2ccccc2)n1	none
CCN(CC)CCC(c1ccc(N(C)C)cc1)c1c(OC)cc(OC)c2c(-c3ccccc3)cc(=O)oc12 (stereo not given)	UBC13 polyUb 50, MEKK2wt PB1 HTS 178, MEKK2 mut-MEK5 25 | MEKK2wt confirm inactive | MEKK2mut-MEK5 inactive | MEKK3-MEK5 inh inactive | Casp3 UBC13 ctr inactive | UBC13 confirm inactive
COc1ccc(CNC(=O)CN2C(=O)c3ccc([N+](=O)[O-])cc3C2=O)cc1	none
